Screens (PubChem BioAssay)
TrxR1 inh: blocks rat thioredoxin reductase 1 | O89049 | recombinant rTrxR1, NADPH fluorescence consumption, selenite substrate | Potency, µM (highest dose often 114 µM), actives largely listed as inhibitors | actives 1% (n = 390,000) | AID 588453; further: nearly all actives have a fitted effect of over 65% in size
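Rat TrxR1 (90 nM in the dispensed reagent) was pre-reduced with 400 uM NADPH for 5 min at room temperature, then incubated with compound for 15 min. After 400 uM selenite was added, NADPH fluorescence (Ex 340/Em 450 nm) was followed for 8 min.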
FBPA coupling cs: counter-screen for Giardia aldolase inhibitors: coupling enzyme system | AID 2472 | activity change, negative = inhibition, % at 58.2 µM, hits read low | actives 0.67% (n = 290,000) | coupling enzyme system counterscreen, AmpLite Red fluorescence; in the data active means activity change below about -30%
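Compounds tested against the coupling enzymes alone at 57.5 uM final; readout was AmpLite Red fluorescence (525/598 nm) after 20 min at RT.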
RORgamma inh: blocks mouse ROR gamma transcriptional activity. Drosophila S2 Gal4-RORgamma UAS-luciferase reporter, 20 h. Potency, µM (series often up to 53.6 µM), usual class: inhibitors. actives 5.4% (n = 310,000). AID 2551; further: nearly all actives have a fitted effect of over 60% in size
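Luciferase reporter read in Schneider cells carrying Gal4-RORγ (mouse) and UAS-Photinus luciferase; cells given compound 1 h before 700 uM copper sulfate induction, then incubated 20 h at ambient temperature.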
GALK inhibitor: galactokinase (human) inhibition; P51570; Purified GALK, Kinase-Glo residual ATP luminescence; Potency, µM (series often up to 57.5 µM), hits mostly inhibitors; actives 0.007% (n = 270,000); AID 1868
Target sequence (P51570 whole entry, looked up): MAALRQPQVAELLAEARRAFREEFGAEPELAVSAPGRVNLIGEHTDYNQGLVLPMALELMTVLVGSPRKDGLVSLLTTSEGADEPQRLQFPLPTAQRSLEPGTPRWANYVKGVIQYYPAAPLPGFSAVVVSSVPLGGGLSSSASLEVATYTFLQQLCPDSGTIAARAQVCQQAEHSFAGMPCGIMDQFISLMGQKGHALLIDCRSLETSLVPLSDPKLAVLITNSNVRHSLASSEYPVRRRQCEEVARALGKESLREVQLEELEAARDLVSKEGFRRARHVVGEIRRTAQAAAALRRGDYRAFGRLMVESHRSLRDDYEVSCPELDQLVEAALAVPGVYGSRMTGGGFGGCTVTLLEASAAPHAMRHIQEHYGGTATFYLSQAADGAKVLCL
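GALK at 5 nM final was combined with compound, 35 uM ATP and 100 uM galactose in HEPES pH8.0 with MgCl2 and DTT. The reaction ran one hour at room temperature before luminescent ATP detection.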
TrxR1 substrate: rat thioredoxin reductase 1 substrate activity | Potency, µM (doses to about 114 µM) | actives 0.01% (n = 390,000) | purified TrxR1 substrate turnover, NADPH consumption readout | AID 588456; further: nearly all actives have a fitted effect of over 50% in size
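Rat TrxR1, dispensed at 90 nM, was prereduced with 400 uM NADPH (final) for 5 min at ~22 deg C, then incubated with compound 15 min before 400 uM selenite. A first-read NADPH fluorescence drop versus no-compound background flagged substrates.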
VP16 counter: Gal4-VP16 reporter inhibition counter-screen | Drosophila S2 Gal4-VP16 UAS-luciferase, luminescence, 20 h | Potency, µM (doses to about 53.6 µM), actives largely listed as inhibitors | actives 3.5% (n = 310,000);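 further: Gal4-VP16 expression switched on by copper sulfate through the metallothionein promoter; nearly all actives have a fitted effect of over 50% in size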
Hits are given with their value; . = inactive; ? = inconclusive; / = no result given; [ ] = dose if it differs, or a comment. Rows were chosen to be rich in hits. Some 5.9% of all compounds tested hit in one or more screens of this group. Unless noted, the call rests on the fitted dose curve; in most records, active means well fitted curve in the direction sought with a large enough effect; inconclusive means small, poorly fitted or top-dose-only effect, or another doubt; inactive means no such curve, though single readings can be large; an effect the other way counts as inactive or inconclusive.

SMILES	TrxR1 inh	FBPA coupling cs	RORgamma inh	GALK inhibitor	TrxR1 substrate	VP16 counter
COC(=O)c1c(N)n(-c2ccc(NC(C)=O)cc2)c2nc3ccccc3nc12	.	-30.5	.	.	.	.
O=C(Nc1nc(-c2cccs2)c(-c2ccccc2)s1)c1ccco1	.	.	?	.	.	7.9µM
O=C(c1cc(COc2cccc(C(F)(F)F)c2)on1)N1CCC(Oc2cccnc2)CC1	.	/	?	.	.	?
O=S(=O)(Nn1cnnc1)c1ccccc1Cl	.	.	.	.	.	.[0.365 µM]
Cc1ccc(-n2c(N)c(C(N)=O)sc2=S)c(C)c1	.	.	.	.	.	.
CC(C)(C)C(=O)NC(=S)Nc1ccccc1F	?	.	13µM	.	.	?
CCN(CC)CCN1C(=O)C(O)=C(C(=O)c2cccs2)C1c1ccc(C)o1 (configuration not stated)	16µM	.	.	.	.	.
CCOC(=O)N1CCN(C(=O)c2cc3c(s2)-c2c(C)cccc2OC3)CC1	.	.	.	.	.	.
CC(C)Sc1nc(N2CCOCC2)c2c3c(sc2n1)COC(C)(C)C3	.	.	.	.	.	.
O=C1N/C(=N/Nc2ccccc2)S/C1=C\c1ccccc1	.	.	.	.	.	.
Cc1cc(NC(=O)c2cccs2)n(-c2nc3ccccc3[nH]2)n1	.	.	.	.	.	.
C=C1C(=O)OC2CC1C(O)CC(C)=CCCC(C)=CC(O)CC2C (configuration not stated)	.[11.4 µM]	/	/	/	.	/
CCCCC[C@@H]1C=C(C(=O)O)[C@H](c2ccc3c(c2)OCO3)N1S(=O)(=O)c1ccc(C)cc1	.	/	/	/	.	/
O=C(CN1CC(=O)Nc2ccccc21)Nc1ccc(F)c(F)c1	.[11.4 µM]	.	.	.	.[11.4 µM]	.
Cc1scc(C(=O)N/N=C/c2ccc(OC(C)C)cc2)c1C	.	.	.	.	.	.
O=C(CSc1cn(CC(=O)N2CCCC2)c2ccccc12)NCC1CCCO1 (configuration not stated)	.	.	.	.	.	.
Cc1ccc(S(=O)(=O)Nc2cccc3cccnc23)c([N+](=O)[O-])c1	.	.	0.794µM	.	.	0.891µM
CCN(CC)C(=O)Cn1cc(S(=O)(=O)CC(=O)Nc2ccc(OC)c(OC)c2)c2ccccc21	.	/	.	.	.	.
COc1cccc(C(=O)CSc2nccn2C)c1	.	.	10µM	.	.	?
Cc1nc2ccc(NC(=O)c3cc([N+](=O)[O-])cc([N+](=O)[O-])c3Cl)cc2s1	?	.	?	.	.	3.2µM
CC(=O)Cn1nnc(-c2ccc(C(F)(F)F)cc2)n1	.	.	.	.	.	.
c1ccc(-n2nnc3c(N4CCOCC4)ncnc32)cc1	.	.	8.9µM	.	.	?
Cc1c(N)cccc1-c1nc2ccccc2[nH]1	.	.	11.2µM	.	.	?
CC(C)n1c(CN(C)Cc2ccccc2)nc2c1c(=O)n(C)c(=O)n2C	?	.	?	.	?	1.3µM
Cc1cccc(CN2CCN(CC(=O)NCc3ccc(F)cc3)C2=O)c1	.	/	/	/	.	/
SMILES	TrxR1 inh	FBPA coupling cs	RORgamma inh	GALK inhibitor	TrxR1 substrate	VP16 counter
O=c1oc2ccccc2c(O)c1CN1CCCCC1	.	.	.	.	.	.
O=C(Cn1cnc2scc(-c3ccc(Cl)cc3)c2c1=O)N1CCOCC1	.	.	.	.	.	.
CCOC(=O)/C(C#N)=C1/C=Cc2ccccc2N1CC	.	.	.	.	.	.
O=c1cc(N2CCN(c3ccccc3)CC2)[nH]c(=O)n1Cc1ccc(F)cc1	.	.	.	.	.	.
COc1ccccc1Sc1nc(-c2ccccc2)ncc1OC	.	.	.	.	.	.
Cc1ccc2ccc3ccc(C)nc3c2n1	.	.	0.25µM	/	.	0.56µM
CC1=C(C#N)C(=O)NC(=O)/C1=C/c1ccc(-c2ccc(S(N)(=O)=O)cc2)o1	8.9µM	.	.	.	.	.
O=C(NC(=S)NCc1ccc(F)cc1)c1ccccc1	13µM	.	5µM	/	.	?
CN(Cc1nc2ccccc2n1C)c1ccccc1	.	.	11.2µM	.	.	?
CC(=O)c1cccc(NC(=S)Nc2cccc3ccccc23)c1	.	.	13µM	.	.	11µM
Cc1nc(NS(=O)(=O)c2ccccc2)sc1C(=O)NNS(=O)(=O)c1ccccc1	.	.	.	.	.	.
COc1ccc2cc(CCNS(=O)(=O)c3ccc(NC(C)=O)cc3)c(=O)[nH]c2c1	.	.	.	.	.	.
Cc1ccccc1C(=O)NC(=S)Nc1sc2c(c1C#N)CCC(C)C2 (configuration not stated)	?	.	7.94µM	.	.	?
Cc1ccccc1NC(=S)NCc1cccn1C	?	.	?	.	.	?
CC(C)CC(=O)NC(=S)NCCc1ccccc1	.	.	1.8µM	.	.	7.9µM
Cc1ccc(NC(=O)Nc2cccc([N+](=O)[O-])c2)cc1F	.	.	?	.	.	?
CN(C)c1ccc(C=C2SC(=S)NC2=O)cc1	.[2.29 µM]	/	/	/	.[2.29 µM]	/
Fc1ccc(NC(=S)Nc2cccnc2)cc1	?	.	.	.	.	.
CC(=O)NC1=NN(C(C)=O)C(C)(c2cccs2)S1 (configuration not stated)	.	.	.	.	.	.
CC(=O)CSc1ncnc2sc3c(c12)CCC(C)C3 (configuration not stated)	.	.	3.16µM	.	.	?
Cc1ccc(-c2nnc(Nc3ccc(O)cc3)c3ccccc23)cc1S(=O)(=O)N1CCCCC1	.	/	/	/	.	/
COc1ccc(-c2cc3nc4n(c(=O)c3s2)CCC4)cc1	.	.	?	.	.	1.6µM
COc1cccc(/C=N/NC(=O)c2cc(-c3cccn3C)n[nH]2)c1O	.	.	1µM	/	.	2.8µM
Cc1ccc2cccc(NC(=S)NC(=O)c3c(Br)cnn3C)c2n1	.	.	4µM	.	.	?
O=C1CSC(=Nc2cccc(Cl)c2Cl)N1Cc1cccnc1	.[11.4 µM]	.	.	.	.[11.4 µM]	.
COc1cccc(C(C2C(=O)CC(C)(C)CC2=O)C2C(=O)CC(C)(C)CC2=O)c1	?	.	.	.	.	.
Cc1ccc(NC(=O)CSc2ccc(-c3ccccn3)nn2)cc1	.	.	.	.	.	.
Cc1scc(-c2n[nH]c(=S)n2Cc2ccccc2)c1C	.	.	2.24µM	.	.	11.2µM
COc1ccc(C(=O)N/N=C/c2ccc(OC)c(COc3c(F)c(F)cc(F)c3F)c2)cc1	.	/	?	.	.	?
c1cc2cn[nH]c2cc1NC1CCCCCC1	.	-67	?	.	.	?
